Among the test systems are SR leukemia; RPMI-8226 leukemia; OVCAR-8 ovarian; OVCAR-5 ovarian; OVCAR-4 ovarian; SK-OV-3 ovarian; IGROV1 ovarian; HS 578T breast; NCI/ADR-RES ovarian; OVCAR-3 ovarian.
Experiment in all cases: NCI-60 one-dose screen, 48 h (100 = growth as untreated, 0 = no growth, -100 = all killed)
Common to all, as to conditions: 10 µM unless noted

Molecules are shown by their SMILES. About 83,000 compounds went through this panel and 20% of them were active in at least one assay; those are over-represented in the sample as a whole.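 Each cell line was grown in a 96-well plate and treated with one concentration of compound for 48 hours. Values below 10 were considered active.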 Values without a mark were called inactive. Calls of active or inactive are those of the source.

This passage reports growth results from PubChem BioAssay (NCI).

Consider `Oc1cc(/C=C/c2nc(N3CCOCC3)c3cc(Cl)c(Cl)cc3n2)cc(O)c1O`, for which the growth in the experiment on SR leukemia is 87.8%; with RPMI-8226 leukemia it was 103%; in the experiment with OVCAR-8 ovarian, 107%; in the experiment with OVCAR-5 ovarian it was 102%; in the experiment with OVCAR-4 ovarian, 110%; with SK-OV-3 ovarian it was 105%. The growth with IGROV1 ovarian was 108%; with HS 578T breast it was 118%; in the experiment on NCI/ADR-RES ovarian it was 100%.
Regarding `Cc1ccccc1-c1nc(C(Cl)Cl)nc2cc(-c3ccccc3)nn12`, the growth was 50.2% in the experiment on SR leukemia; 61.6% in the experiment with RPMI-8226 leukemia; 86.9% in the experiment on OVCAR-8 ovarian; 96.4% in the experiment with OVCAR-5 ovarian; 77.5% in the experiment with OVCAR-4 ovarian; 59.9% with IGROV1 ovarian. Also, the growth in the experiment with OVCAR-3 ovarian was 28.3%; with HS 578T breast, 70%; in the experiment on NCI/ADR-RES ovarian, 65.3%.
As to `N#Cc1cnc2cc(OC[C@@H](O)CO)c(NC(=O)C3CCCC3)cc2c1Nc1ccc(OCc2cccc(F)c2)c(Cl)c1`, the growth with SR leukemia is 13.4%; in the experiment on RPMI-8226 leukemia it was -13.5% (active); in the experiment with OVCAR-8 ovarian, -13.6% (active); in the experiment with OVCAR-5 ovarian it was 86.1%; in the experiment on OVCAR-4 ovarian, -74.8% (active); in the experiment with SK-OV-3 ovarian, 27%. For the same molecule, the growth was 4.22% (active) in the experiment with IGROV1 ovarian, -32.2% (active) in the experiment on HS 578T breast and 63.3% in the experiment with NCI/ADR-RES ovarian.
With `COc1cccc(-c2nn(-c3ccccc3)cc2-c2ccnc(NCCCNS(=O)(=O)c3ccccc3)c2)c1`, the growth with SR leukemia is 2.99% (active); in the experiment with RPMI-8226 leukemia, 18.4%; with OVCAR-8 ovarian, 16%; in the experiment on OVCAR-5 ovarian, 67.2%; in the experiment with OVCAR-4 ovarian, 39.6%; in the experiment with SK-OV-3 ovarian, 43%. The growth is 31.3% in the experiment on IGROV1 ovarian, 37.5% in the experiment with HS 578T breast and 21.1% in the experiment on NCI/ADR-RES ovarian.
`S=c1[nH]nc2ccccn12`: the growth in the experiment with SR leukemia is 95.7%; in the experiment on RPMI-8226 leukemia, 108%; with OVCAR-8 ovarian, 125%; in the experiment with OVCAR-5 ovarian, 108%; with SK-OV-3 ovarian it was 114%; in the experiment with IGROV1 ovarian, 115%. The growth was 124% in the experiment with OVCAR-3 ovarian, 98.5% in the experiment with HS 578T breast and 100% in the experiment on NCI/ADR-RES ovarian.
Regarding `COc1ccc(C(=O)/C=C/c2cc(-c3cc(OC)c(OC)c(OC)c3)n[nH]2)cc1OC`, the growth in the experiment on SR leukemia is -15.6% (active); in the experiment with RPMI-8226 leukemia, -36% (active); in the experiment on OVCAR-8 ovarian it was -4.15% (active); in the experiment with OVCAR-5 ovarian, 32.9%; in the experiment with OVCAR-4 ovarian, 13.3%; with SK-OV-3 ovarian, 51.6%. Also, the growth in the experiment with IGROV1 ovarian was -5.47% (active); with HS 578T breast, 57.1%; with NCI/ADR-RES ovarian, 15%.
As for `COc1cccc(-c2nn(-c3ccccc3)cc2-c2ccnc(NCCCN)c2)c1`, the growth in the experiment with SR leukemia is -10.5% (active); in the experiment with RPMI-8226 leukemia it was 44%; in the experiment with OVCAR-8 ovarian, 62%; with OVCAR-5 ovarian it was 95.8%; in the experiment on OVCAR-4 ovarian, 63.8%; in the experiment with SK-OV-3 ovarian, 70.9%. The figures for the growth in the experiment on IGROV1 ovarian, in the experiment with HS 578T breast and in the experiment on NCI/ADR-RES ovarian were 54.4%, 43.6% and 25%, respectively.
As for `CNC(=O)c1cc(Oc2ccc3nc(NC(=O)Nc4ccc(Cl)cc4)sc3c2)ccn1`, the growth in the experiment with SR leukemia is 42.7%; in the experiment on RPMI-8226 leukemia it was 81.7%; with OVCAR-8 ovarian it was 57.2%; in the experiment on OVCAR-5 ovarian, 92.3%; with OVCAR-4 ovarian, 13%; with SK-OV-3 ovarian, 82%. In addition, the figures for the growth in the experiment with IGROV1 ovarian, in the experiment on HS 578T breast and with NCI/ADR-RES ovarian were 83.6%, 30.1% and 83.6%, respectively.
On to `COc1ccc(NC(=S)N/N=C/c2ccccc2SSCCC(=O)OC[C@H]2O[C@H](O)[C@H](O)[C@@H](O)[C@@H]2O)cc1`, for which the growth in the experiment on SR leukemia was 49.6%; in the experiment with RPMI-8226 leukemia, 91.7%; with OVCAR-8 ovarian, 68.3%; with OVCAR-5 ovarian, 100%; in the experiment with OVCAR-4 ovarian, 80.4%; in the experiment on SK-OV-3 ovarian, 73.5%. The figures for the growth with IGROV1 ovarian, in the experiment on HS 578T breast and in the experiment with NCI/ADR-RES ovarian were 56.8%, 91.6% and 59.7%, respectively.
Take `Cn1cnc2c1c(=O)n(CCC(=O)Nc1ccc(F)cc1)c(=O)n2C`: the growth with SR leukemia was 102%; with RPMI-8226 leukemia it was 101%; in the experiment on OVCAR-8 ovarian, 102%; in the experiment with OVCAR-5 ovarian, 101%; in the experiment with OVCAR-4 ovarian, 109%; with SK-OV-3 ovarian it was 91.2%. The growth with IGROV1 ovarian is 107%; with HS 578T breast, 106%; in the experiment with NCI/ADR-RES ovarian it was 109%.
Turning to `CCSc1sc(-c2ccc(C)cc2)nc1[P+](c1ccccc1)(c1ccccc1)c1ccccc1`, the growth was -17.9% (active) in the experiment with SR leukemia; -33.9% (active) in the experiment with RPMI-8226 leukemia; 1.31% (active) in the experiment with OVCAR-8 ovarian; 18.3% in the experiment on OVCAR-5 ovarian; -4.21% (active) with OVCAR-4 ovarian; -23.1% (active) in the experiment with SK-OV-3 ovarian. The growth was -8.55% (active) with IGROV1 ovarian, -3.68% (active) with HS 578T breast and -5.4% (active) in the experiment on NCI/ADR-RES ovarian.
For `Nc1c2c(nc3ccc(Cl)cc13)CC(c1ccc(O)cc1)CC2=O` (configuration not stated), the growth in the experiment on SR leukemia was 31.8%; with RPMI-8226 leukemia it was 34.9%; in the experiment on OVCAR-8 ovarian, 75.5%; with OVCAR-5 ovarian, 91.9%; with OVCAR-4 ovarian, 81.3%; with SK-OV-3 ovarian, 68.7%. The figures for the growth in the experiment on IGROV1 ovarian, in the experiment with HS 578T breast and in the experiment on NCI/ADR-RES ovarian were 49.3%, 46.1% and 25.1%, respectively.
Take `CC1(n2nnnc2N2CCCN(c3ncccc3N)CC2)CCC1`: the growth in the experiment on SR leukemia was 79.1%; in the experiment with RPMI-8226 leukemia, 104%; in the experiment on OVCAR-8 ovarian, 102%; with OVCAR-5 ovarian it was 98.7%; in the experiment with OVCAR-4 ovarian, 97.2%; in the experiment with IGROV1 ovarian, 99.7%. Besides, the growth in the experiment on OVCAR-3 ovarian is 106%; with HS 578T breast it was 97.5%; in the experiment on NCI/ADR-RES ovarian, 103%.
